# Assay results taken from PubChem BioAssay (NCI).
# The panel holds about 83,000 compounds, 20% with a hit somewhere; the sample as a whole holds those more often.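 Method: cells in 96-well plates; compound added at one concentration; 48 h incubation; percent growth measured; values under 10 scored active.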 A number with no mark means an inactive call. Activity calls are given as the source filed them.
# Tested on: HCC-2998 colon
# Test: NCI-60 one-dose screen, 48 h (100 = growth as untreated, 0 = no growth, -100 = all killed)
# Settings: 10 µM unless noted
# Description: Growth inhibition of the HCC-2998 human tumor cell line is measured as a screen for anti-cancer activity. Cells are grown in 96 well plates and exposed to the test compound for 48 hours. Compounds are tested at a single concentration, which is 10^-5 M for most compounds. The reported endpoint is percent growth (GI% or GIPRCNT), where numbers from 0 - 100% represent growth inhibition, and numbers from -100% - 0 represent cell death. For example, a value of 40 represents 60% growth inhibition. A value of 0 means no net growth occurred over the course of the experiment. A value of -40 indicates 40% of cells at the beginning of the experiment died by the end of the experiment. A value of -100 means all cells are dead at the end of the experiment.
# NCI-60 Human Tumor Cell Lines Screen was performed using the standard one-dose NCI protocol, which is described in more detail at https://dtp.cancer.gov/discovery_development/nci-60/default.htm.
# Compounds with GIPRCNT values below 10 were considered active. Activity score was based on GIPRCNT using the following formula: […]
# Score is 0 for GIPRCNT values of 100 or above, 50 for GIPRCNT values of 0, and 100 for GIPRCNT values of -100.
row,Structure (SMILES),growth
1,O/N=C/c1cccs1,111%
2,CC(C)(C)[Si](C)(C)OC1[C@@H](O[Si](C)(C)C(C)(C)C)[C@@H](CNC(=O)NC(=O)C(F)(F)F)O[C@H]1n1cnc2c(NC(=O)Nc3ccccc3)ncnc21 (stereo not given in full),79.3%
3,O=C(N/N=C/c1ccc(OC(F)F)c(OC2CCCC2)c1)c1cnn2c1NC(c1ccccc1)C2 (stereo not given),111%
4,Cc1ccccc1-c1cc(-c2ccc(Br)s2)[nH]c(=O)c1C#N,104%
5,FC(F)(F)Oc1ccc2c(c1)C[C@H]1C[C@@H](c3ccoc3)N2O1,97.5%
6,Cc1nc2cc(Nc3nc(N4CCCCC4)nc(N4CCOCC4)n3)ccc2n1Cc1ccccc1,94.3%
7,O=C1CC(c2ccsc2)c2snc(-c3ccc(Cl)cc3)c2N1 (stereo not given),58.5%
8,O=C1Nc2ccc(Cl)cc2/C1=N/N=C(c1ccccc1)c1ccccc1,102%
9,O=c1[nH]c(-c2ccccn2)nc2sc3c(c12)CCCCCC3,53.5%
10,CCCOC(=O)c1ccc2c(c1)[N+](=O)C(C(=O)c1ccccc1)=C(C(F)(F)F)[N+]2=O,-87.6% (active)
11,COC(=O)c1c2c(c(C)[n+]([O-])c1C)C(=O)C=C(NCc1ccc(Cl)cc1)C2=O,-34.6% (active)
12,NC(=O)c1cc(I)ccc1NC(=O)COc1ccc(Cl)cc1Cl,95.3%
13,O=C1CN2CCC1C/C2=C\c1ccnc2c(Cl)cccc12 (stereo not given),102%
14,Cl.Fc1c[c-]c(-c2ccccn2)c(F)c1.[Pt].c1ccc([PH+](CC[PH+](c2ccccc2)c2ccccc2)c2ccccc2)cc1,-82.9% (active)
15,O=C1/C(=C/c2ccccc2F)CNC/C1=C\c1ccccc1F,-89.2% (active)
16,COc1ccccc1CNCCCCCCCCCCCCN1C(=O)c2ccc3c4c(ccc(c24)C1=O)C(=O)N(CCCCCCCCCCCCNCc1ccccc1OC)C3=O,80.9%
17,COc1ccc(-n2c(SCc3cc(OC)c(OC)c(OC)c3)nc3ccc(C)cc3c2=O)c(OC)c1,45.5%
18,COc1cc2nc(N3CCC[C@H](NC4=CC(=O)c5ccccc5C4=O)C3)nc(N)c2cc1OC,92.9%
19,COC(=O)c1c2c(c(C)[n+]([O-])c1C)C(=O)C(NCc1ccc(O)cc1)=CC2=O,-20.1% (active)
20,COc1cccc(C2C3=C(COC3=O)N(CCO)c3cc4c(cc32)OCO4)c1 (stereo not given),5.59% (active)

row,Structure (SMILES),growth
1,O=[N+]([O-])c1ccc(O)c2ncccc12,51.6%
2,Cc1nc2cc(Nc3nc(Nc4ccc(F)cc4)nc(N4CCCC4)n3)ccc2n1Cc1ccccc1,-59.2% (active)
3,Clc1ccc(C2=NN(c3ccccc3)[C@H](c3cn(-c4ccccc4)nc3-c3ccccc3)C2)cc1,103%
4,COc1ccc(-c2c3c(N)c4c(nc3nc3c2c(C)nn3-c2ccccc2)CCCCC4)cc1,86.6%
5,Nc1cc(Br)c(-c2nnc(CCC(=O)c3nc4ccccc4[nH]3)o2)c(Br)c1,78%
6,C[C@]1(CO)C[C@@H](O)C[C@]2(C)[C@@H]1CC[C@@]13C[C@@H]4[C@@H](C[C@H]12)[C@]4(C)C3,119%
7,CCCCCCCCCCCCCCn1c2ccccc2c2c3c(c4c5cc(OC)ccc5oc4c21)C(=O)NC3=O,107%
8,Cc1nn(-c2ccccc2)c2nc3nc4c(c(N)c3c(-c3ccc(Cl)cc3)c12)CCCC4,113%
9,CSC1=CC(=O)c2ccccc2C1=O,107%
10,COc1nc2c(cc1S(=O)(=O)c1ccccc1)CCc1c-2cnn1-c1cccc(Cl)c1,101%
11,COc1cc(/C=C2\C(=O)N(c3c(Cl)cccc3Cl)c3ccccc32)cc(OC)c1O,44.6%
12,c1ccc2c(c1)oc1cc3c(cc12)nnc1cccn13,110%
13,Cc1ccc(C(=O)Nc2ccccc2N)cc1,77.1%
14,O=C(O)c1ccccc1Oc1cc(-c2ccco2)nc(OCCBr)n1,107%
15,COc1cc(/C=C/C(=O)CC(=O)/C=C/c2cc(Br)c(OC)c(OC)c2)cc(Br)c1OC,109%
16,CCCCCCCC/C=C\CCCCCCCCOc1cccc(CC(=O)NCC[N+]2(C)CCCC2)c1,75.9%
17,Brc1ccc(Br)nn1,-53.5% (active)
18,CS(=O)(=O)Nc1cccc(C(=O)NCc2ccc(N3CCOCC3)cc2)c1,106%
19,C[C@H]1C(=O)C23CCC1C[C@@]21O[C@@H]2C(C)(C)C=CC(=O)C23COC1=O,104%
20,Brc1ccccc1Nc1ccc2nnc(-c3ccncc3)n2n1,113%
